From PubChem
Only some compounds are listed: those with a hit (about 3.5% of all), similar ones and a draw of the others.
MITF inh: MITF inhibitors, primary screen, biochemical, AlphaScreen, human; AlphaScreen MITF homodimerization, bead proximity signal; inhibition, % at 2.6 µM; actives 0.91% (n = 650,000); in the data active = inhibition above about 50%
TEAD-YAP block: TEAD-YAP interaction inhibition, primary screen, TEAD-YAP interaction inhibitor project, luminescence, HEK-TIYL cells; inhibition, % at 9.12 µM; TEAD-Gal4/YAP UAS-luciferase luminescence; AID 1259422, 2018; actives 1.4% (n = 640,000); in the data active = inhibition above about 32%
GPR151 activ: activators of human GPR151, primary screen, cell-based, PathHunter beta-arrestin, luminescence. PathHunter beta-arrestin GPR151 cells. activation, % at 11.2 µM. actives 1% (n = 650,000); in the data active = activation above about 4.9%
FBW7 act: FBW7 E3 ligase activators, primary screen, biochemical, AlphaScreen, human; F-box/WD repeat-containing protein 7 (Homo sapiens), Q969H0; AlphaScreen FBW7–phospho-cyclin E peptide binding, activator screen; normalized activity (activation), % at 26.1 µM; AID 1259310, 2017; actives 0.13% (n = 650,000); in the data active = normalized activity above about 1.9%;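 note: purified mutant Fbw7 with reduced substrate affinity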
GPR151 confirm: GPR151 activators, triplicate retest, confirmation, cell-based, PathHunter beta-arrestin, luminescence; shares compounds with GPR151 activ; GPR151 PathHunter beta-arrestin cells, 90 min; % of EA-reagent control over plate median; activation, % at 11.2 µM; 6,700 tested, under 10 active; AID 1508609, 2020;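 active = mean percent activation across replicates above the confirmation screen cutoff of 4.91%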
GPR119 ag: GPR119 activators in beta-arrestin cells, counter-screen for GPR151 activator project, cell-based, PathHunter beta-arrestin, luminescence, triplicate. shares compounds with GPR151 activ. 90 min; 0 = compound-well median, 100 = enzyme-acceptor control. activation, % at 11.2 µM. actives 0.3% (n = 6,700). AID 1508611, 2020;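 active = mean percent activation in the counterscreen above 29.09%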;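 note: counterscreen on off-target GPR119 to flag nonselective hits from the GPR151 activator screen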
Target sequence (Q8TDV5 whole entry, looked up): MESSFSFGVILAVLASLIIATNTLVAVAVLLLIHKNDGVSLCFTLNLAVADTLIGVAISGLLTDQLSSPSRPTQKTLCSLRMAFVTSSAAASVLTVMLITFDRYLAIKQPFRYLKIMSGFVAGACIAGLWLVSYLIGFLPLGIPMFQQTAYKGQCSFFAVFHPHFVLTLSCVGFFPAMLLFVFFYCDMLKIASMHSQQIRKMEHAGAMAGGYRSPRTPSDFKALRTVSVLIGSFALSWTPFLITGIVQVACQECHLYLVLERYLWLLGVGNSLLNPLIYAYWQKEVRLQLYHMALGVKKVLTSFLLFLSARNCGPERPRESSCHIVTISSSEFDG
Numbers stand for hits; ! = not active in a repeat.

For COc1ccccc1C1NC(=S)NC(C)=C1C(=O)c1ccccc1 (stereo not drawn) the results were MITF inh inactive, TEAD-YAP block inactive, GPR151 activ inactive and FBW7 act inactive.
`Cc1cc(C)n(-c2ccc(NC(=O)C3CCN(Cc4cnc(C)s4)CC3)cc2)n1` gave MITF inh inactive, TEAD-YAP block inactive, GPR151 activ 5.8!, FBW7 act inactive, GPR151 confirm inactive and GPR119 ag inactive.
For CCOc1ccccc1N1CCN(S(=O)(=O)c2ccccc2[N+](=O)[O-])CC1 the results were MITF inh inactive, TEAD-YAP block inactive, GPR151 activ 5.7, FBW7 act inactive, GPR151 confirm inactive and GPR119 ag inactive.
`O=C(CSc1ccc(F)cc1)Nc1cc(Cl)ccc1O` gave MITF inh inactive, TEAD-YAP block inactive, GPR151 activ 6.4, FBW7 act inactive, GPR151 confirm inactive and GPR119 ag inactive.
`CCn1c(SCC(=O)NCc2cccs2)nnc1-c1cccs1` gave MITF inh inactive, TEAD-YAP block inactive, GPR151 activ 6.9, FBW7 act inactive, GPR151 confirm inactive and GPR119 ag inactive.
c1nc(N2CCCCC2)c2sc3nc(N4CCOCC4)c4c(c3c2n1)CCCC4 was read as MITF inh inactive, TEAD-YAP block inactive, GPR151 activ 6.2, FBW7 act inactive, GPR151 confirm inactive and GPR119 ag inactive.
`Cc1ccc(NCC(=O)N/N=C/c2cccc3ccccc23)cc1` gave MITF inh inactive, TEAD-YAP block inactive, GPR151 activ inactive and FBW7 act inactive.
O=[N+]([O-])c1ccc(CSc2nc(Nc3ccc(F)cc3)c3ccccc3n2)cc1 was read as MITF inh inactive, TEAD-YAP block inactive, GPR151 activ inactive and FBW7 act inactive.
CCCCC[C@@H](O)/C=C/[C@H]1C(=O)C[C@H](O)[C@@H]1C/C=C\CCCC(=O)O was read as MITF inh inactive and GPR151 activ inactive.
CS(=O)(=O)N(CC(=O)Nc1ccc(OCc2ccccc2)cc1)C1CCCCC1 was read as MITF inh inactive, TEAD-YAP block inactive, GPR151 activ inactive and FBW7 act inactive.
For C=CCN1CCN(C(c2ccc(F)cc2)c2nnnn2Cc2ccc(OC)cc2)CC1 (stereo not drawn) the results were MITF inh inactive, TEAD-YAP block inactive, GPR151 activ inactive and FBW7 act inactive.
Screening CC(=O)Nc1ccc2nc(SCc3cccc(F)c3)sc2c1 returned MITF inh inactive, TEAD-YAP block inactive, GPR151 activ inactive and FBW7 act inactive.
CC(C)c1ccc(NC(=O)c2cc(S(=O)(=O)N3CCc4ccccc43)ccc2F)cc1 was read as MITF inh inactive, TEAD-YAP block inactive, GPR151 activ 7.4, FBW7 act inactive, GPR151 confirm inactive and GPR119 ag inactive.
`CC(C)c1ccc(N2CC(O)=C(c3nc4ccccc4[nH]3)C2=N)cc1` gave MITF inh inactive, TEAD-YAP block inactive, GPR151 activ 7.9, FBW7 act inactive, GPR151 confirm inactive and GPR119 ag inactive.
COC(=O)C1=C(C)NC2=C(C(=O)CC(c3cccs3)C2)C1c1cccs1 (stereo not drawn) was read as MITF inh inactive, TEAD-YAP block inactive, GPR151 activ inactive and FBW7 act inactive.
Screening c1ccc(-c2nc(-c3cccnc3)cc(N3CCN(c4ccccn4)CC3)n2)cc1 returned MITF inh inactive, TEAD-YAP block inactive, GPR151 activ inactive and FBW7 act inactive.
CC(=O)c1cc(C(=O)N2CC[C@H]3[C@H](CCCN3C(=O)/C=C/c3cccc(F)c3)C2)cs1 was read as MITF inh inactive, TEAD-YAP block inactive, GPR151 activ inactive and FBW7 act inactive.
CCc1ccc(-n2c(C)nc3cc(C(=O)NCCc4ccc(OC)c(OC)c4)ccc32)cc1 was read as MITF inh inactive, TEAD-YAP block inactive, GPR151 activ 5.1, FBW7 act inactive, GPR151 confirm inactive and GPR119 ag inactive.
`CC1(C)C2CCC1(C)C(Nc1ccc(N)c([N+](=O)[O-])c1)(S(=O)(=O)O)C2[n+]1ccccc1` (stereo not drawn) gave MITF inh inactive, TEAD-YAP block inactive, GPR151 activ 5.6, FBW7 act inactive, GPR151 confirm inactive and GPR119 ag inactive.
